Here are results for 7 sequences from PMC7862700, “An all-to-all approach to the identification of sequence-specific readers for epigenetic DNA modifications on cytosine”.

Common to all, as to test: DAPPL (digital affinity profiling via proximity ligation, sequencing); 10 mM Tris-HCl pH 7.5, 50 mM NaCl, 1 mM DTT, 4% glycerol, room temperature, 30 min; GST-TFs on glutathione beads, 16-mer random dsDNA library, 0.1% formaldehyde crosslink after washing; high values mean tight binding
Common to all, as to details: protein: recombinant; tags: N-terminal GST; dsDNA, one strand shown

The target of one assay is T1, ERF (Homo sapiens, UniProt P50548 1-548).
T1 sequence: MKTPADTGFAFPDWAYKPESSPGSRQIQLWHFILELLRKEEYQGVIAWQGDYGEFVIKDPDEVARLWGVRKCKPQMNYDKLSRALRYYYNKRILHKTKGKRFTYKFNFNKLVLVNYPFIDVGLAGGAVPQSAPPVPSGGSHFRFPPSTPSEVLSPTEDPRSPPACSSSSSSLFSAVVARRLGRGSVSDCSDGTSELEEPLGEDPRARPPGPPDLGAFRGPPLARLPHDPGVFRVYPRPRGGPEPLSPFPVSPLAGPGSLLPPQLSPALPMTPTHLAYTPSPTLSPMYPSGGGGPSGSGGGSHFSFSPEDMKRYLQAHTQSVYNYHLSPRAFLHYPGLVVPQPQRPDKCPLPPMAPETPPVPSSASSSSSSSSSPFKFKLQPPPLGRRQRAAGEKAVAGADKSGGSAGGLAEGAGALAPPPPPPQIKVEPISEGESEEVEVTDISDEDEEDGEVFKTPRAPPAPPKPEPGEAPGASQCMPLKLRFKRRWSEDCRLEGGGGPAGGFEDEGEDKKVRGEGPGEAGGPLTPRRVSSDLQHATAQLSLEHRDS
The essentials:
(§1)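 Pools of DNA-barcoded human transcription factors, expressed in yeast as GST fusions on glutathione beads and combined with a tag-only sample, were incubated with 200 nmole of a 16-mer random double-stranded DNA library. Incubation took 30 min at room temperature in Tris/NaCl/DTT/glycerol buffer and was followed by washing, 0.1% formaldehyde crosslinking, proximity ligation (BsaI/T4 ligase, 1 h, 37 °C), PCR amplification and sequencing on an Illumina NextSeq500. Binding signal is the ratio of a hexamer's read frequency for a factor to its frequency for the tag-only sample.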

The target in another assay is T2, ETV3L (Homo sapiens, UniProt Q6ZN32 1-361).
T2 sequence: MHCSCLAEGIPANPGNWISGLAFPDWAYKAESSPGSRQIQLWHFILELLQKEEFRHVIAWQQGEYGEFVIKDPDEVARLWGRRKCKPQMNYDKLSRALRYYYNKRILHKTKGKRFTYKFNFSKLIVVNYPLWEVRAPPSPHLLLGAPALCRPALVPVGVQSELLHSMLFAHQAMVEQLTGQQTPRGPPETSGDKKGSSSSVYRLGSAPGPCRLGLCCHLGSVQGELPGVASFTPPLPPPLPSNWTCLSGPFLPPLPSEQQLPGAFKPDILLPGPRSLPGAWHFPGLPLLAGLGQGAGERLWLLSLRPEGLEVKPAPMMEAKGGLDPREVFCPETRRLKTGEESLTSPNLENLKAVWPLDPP
The essentials:
as §1

In the next assay the target is T3, ETS2 (Homo sapiens, UniProt P15036 1-469).
T3 sequence: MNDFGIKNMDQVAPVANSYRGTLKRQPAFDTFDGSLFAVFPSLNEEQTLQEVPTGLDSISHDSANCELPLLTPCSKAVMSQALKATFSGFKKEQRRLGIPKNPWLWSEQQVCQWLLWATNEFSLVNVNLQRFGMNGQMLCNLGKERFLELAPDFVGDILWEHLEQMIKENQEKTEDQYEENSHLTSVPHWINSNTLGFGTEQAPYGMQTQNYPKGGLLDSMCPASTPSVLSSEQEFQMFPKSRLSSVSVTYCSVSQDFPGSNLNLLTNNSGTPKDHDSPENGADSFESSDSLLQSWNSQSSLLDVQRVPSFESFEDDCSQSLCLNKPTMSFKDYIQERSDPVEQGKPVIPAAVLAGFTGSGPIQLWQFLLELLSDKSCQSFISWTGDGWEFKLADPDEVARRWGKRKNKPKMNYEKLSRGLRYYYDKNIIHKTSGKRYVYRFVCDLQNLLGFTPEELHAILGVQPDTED
The essentials: as §1

For another assay, the target named is T4, ETV7 (Homo sapiens, UniProt Q9Y603 1-341).
T4 sequence: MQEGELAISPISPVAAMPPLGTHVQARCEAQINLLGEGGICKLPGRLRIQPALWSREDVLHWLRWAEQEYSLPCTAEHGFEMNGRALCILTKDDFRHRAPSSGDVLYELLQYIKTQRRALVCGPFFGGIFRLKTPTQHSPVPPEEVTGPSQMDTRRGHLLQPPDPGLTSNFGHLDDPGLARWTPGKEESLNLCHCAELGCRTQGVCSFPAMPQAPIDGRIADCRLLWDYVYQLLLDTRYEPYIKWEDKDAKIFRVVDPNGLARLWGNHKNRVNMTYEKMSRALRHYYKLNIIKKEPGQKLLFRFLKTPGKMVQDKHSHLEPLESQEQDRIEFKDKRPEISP
The essentials:
as §1

The target in a further assay is T5, ELF5 (Homo sapiens, UniProt Q9UKW6-2 1-255).
T5 sequence: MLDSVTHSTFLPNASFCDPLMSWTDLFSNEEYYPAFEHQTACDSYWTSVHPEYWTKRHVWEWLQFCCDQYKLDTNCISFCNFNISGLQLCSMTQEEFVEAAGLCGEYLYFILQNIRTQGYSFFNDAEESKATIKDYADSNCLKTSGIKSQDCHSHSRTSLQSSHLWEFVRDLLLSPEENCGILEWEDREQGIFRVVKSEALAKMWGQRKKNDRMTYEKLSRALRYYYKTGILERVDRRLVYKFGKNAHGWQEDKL
The essentials: as §1

The target of the next assay is T6, ETV3 (Homo sapiens, UniProt P41162-2 1-143).
T6 sequence: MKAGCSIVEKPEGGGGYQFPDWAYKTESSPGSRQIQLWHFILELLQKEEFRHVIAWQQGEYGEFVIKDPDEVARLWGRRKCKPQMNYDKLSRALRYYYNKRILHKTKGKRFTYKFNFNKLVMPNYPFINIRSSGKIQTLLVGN
The essentials: as §1

The next assay has as its target ETV6 (Homo sapiens, UniProt P41212 1-452). The essentials:
as §1

The target in the next assay is T7, SPDEF (Homo sapiens, UniProt O95238 1-335).
T7 sequence: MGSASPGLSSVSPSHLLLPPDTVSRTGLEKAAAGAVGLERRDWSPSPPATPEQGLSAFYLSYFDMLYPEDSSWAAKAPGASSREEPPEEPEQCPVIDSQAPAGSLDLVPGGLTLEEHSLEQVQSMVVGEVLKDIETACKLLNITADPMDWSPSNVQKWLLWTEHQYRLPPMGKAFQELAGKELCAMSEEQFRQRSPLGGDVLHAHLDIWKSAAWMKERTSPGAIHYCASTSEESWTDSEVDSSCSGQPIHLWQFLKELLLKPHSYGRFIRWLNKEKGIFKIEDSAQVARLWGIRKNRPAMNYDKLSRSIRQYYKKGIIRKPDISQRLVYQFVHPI
Summed up: as §1

ETV6, sequence (P41212 whole entry): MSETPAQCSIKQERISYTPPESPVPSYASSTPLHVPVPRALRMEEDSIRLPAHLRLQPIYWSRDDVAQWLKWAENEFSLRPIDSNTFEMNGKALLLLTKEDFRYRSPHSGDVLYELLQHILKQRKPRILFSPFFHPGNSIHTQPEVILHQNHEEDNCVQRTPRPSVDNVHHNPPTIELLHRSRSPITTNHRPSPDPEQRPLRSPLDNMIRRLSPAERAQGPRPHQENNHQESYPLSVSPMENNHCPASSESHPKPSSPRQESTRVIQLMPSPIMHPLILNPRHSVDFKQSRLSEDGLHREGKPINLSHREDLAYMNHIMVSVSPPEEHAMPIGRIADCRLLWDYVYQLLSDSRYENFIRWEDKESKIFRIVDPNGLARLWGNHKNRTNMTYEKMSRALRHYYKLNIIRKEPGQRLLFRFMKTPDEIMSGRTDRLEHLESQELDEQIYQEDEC

Consider TTTCGC, for which the binding signal with ERF is 1.1 fold enrichment (6-mer frequency, TF over GST control); with ETV3L, 1.25 fold enrichment (6-mer frequency, TF over GST control); with ETS2, 1.14 fold enrichment (6-mer frequency, TF over GST control); with ETV7, 1.16 fold enrichment (6-mer frequency, TF over GST control); with ELF5, 1.08 fold enrichment (6-mer frequency, TF over GST control); in the assay with ETV3 it was 1.13 fold enrichment (6-mer frequency, TF over GST control). In the assay with ETV6, the binding signal is 1.11 fold enrichment (6-mer frequency, TF over GST control).

As for AAGCTG, the binding signal in the assay with ERF is 1.18 fold enrichment (6-mer frequency, TF over GST control); with ETV3L it was 1.05 fold enrichment (6-mer frequency, TF over GST control); with ETS2, 1.13 fold enrichment (6-mer frequency, TF over GST control); in the assay with ETV7, 1.18 fold enrichment (6-mer frequency, TF over GST control); with ELF5, 1.11 fold enrichment (6-mer frequency, TF over GST control); in the assay with ETV3 it was 1.24 fold enrichment (6-mer frequency, TF over GST control). For the same sequence, the binding signal with ETV6 was 1.08 fold enrichment (6-mer frequency, TF over GST control).

For the sequence TGTGCA, the binding signal with ERF is 1.21 fold enrichment (6-mer frequency, TF over GST control); with ETV3L, 1.06 fold enrichment (6-mer frequency, TF over GST control); in the assay with ETS2, 1.16 fold enrichment (6-mer frequency, TF over GST control); in the assay with SPDEF it was 1.14 fold enrichment (6-mer frequency, TF over GST control); with ETV3, 1.08 fold enrichment (6-mer frequency, TF over GST control); with ETV6 it was 1 fold enrichment (6-mer frequency, TF over GST control).

With GCGCCC, the binding signal with ERF was 1.18 fold enrichment (6-mer frequency, TF over GST control); in the assay with ETV3L it was 1.2 fold enrichment (6-mer frequency, TF over GST control); with ETS2, 1.05 fold enrichment (6-mer frequency, TF over GST control); with SPDEF, 1.13 fold enrichment (6-mer frequency, TF over GST control); with ETV3, 1.2 fold enrichment (6-mer frequency, TF over GST control); in the assay with ETV6, 1.03 fold enrichment (6-mer frequency, TF over GST control).

As to ATAAAG, the binding signal in the assay with ERF was 1.02 fold enrichment (6-mer frequency, TF over GST control); with ETV3L, 1.01 fold enrichment (6-mer frequency, TF over GST control); in the assay with ETS2 it was 1 fold enrichment (6-mer frequency, TF over GST control); with ETV7, 1.09 fold enrichment (6-mer frequency, TF over GST control); with ELF5 it was 1.03 fold enrichment (6-mer frequency, TF over GST control); in the assay with ETV3, 1.05 fold enrichment (6-mer frequency, TF over GST control). In addition, the binding signal with ETV6 was 1.03 fold enrichment (6-mer frequency, TF over GST control).

For TAGCAG, the binding signal in the assay with ERF was 1.11 fold enrichment (6-mer frequency, TF over GST control); with ETV3L it was 1.07 fold enrichment (6-mer frequency, TF over GST control); in the assay with ETS2, 1.02 fold enrichment (6-mer frequency, TF over GST control); with ETV7, 1.07 fold enrichment (6-mer frequency, TF over GST control); in the assay with ELF5, 1.05 fold enrichment (6-mer frequency, TF over GST control).

CATTAT: the binding signal was 1.21 fold enrichment (6-mer frequency, TF over GST control) with ERF; 1.24 fold enrichment (6-mer frequency, TF over GST control) with ETV3L; 1.21 fold enrichment (6-mer frequency, TF over GST control) with ETS2; 1.31 fold enrichment (6-mer frequency, TF over GST control) with ETV7; 1.12 fold enrichment (6-mer frequency, TF over GST control) with ELF5; 1.15 fold enrichment (6-mer frequency, TF over GST control) in the assay with ETV3. Further, in the assay with ETV6, the binding signal was 1.2 fold enrichment (6-mer frequency, TF over GST control).
